Experiments:
Assay in all cases: DAPPL (digital affinity profiling via proximity ligation, sequencing); 10 mM Tris-HCl pH 7.5, 50 mM NaCl, 1 mM DTT, 4% glycerol, room temperature, 30 min; GST-TFs on glutathione beads, 16-mer random dsDNA library, 0.1% formaldehyde crosslink after washing; high values mean tight binding
FEV = molecular target: T1, FEV (Homo sapiens, UniProt Q99581 1-238); details: protein: recombinant; tags: N-terminal GST; dsDNA, one strand shown
T1 sequence: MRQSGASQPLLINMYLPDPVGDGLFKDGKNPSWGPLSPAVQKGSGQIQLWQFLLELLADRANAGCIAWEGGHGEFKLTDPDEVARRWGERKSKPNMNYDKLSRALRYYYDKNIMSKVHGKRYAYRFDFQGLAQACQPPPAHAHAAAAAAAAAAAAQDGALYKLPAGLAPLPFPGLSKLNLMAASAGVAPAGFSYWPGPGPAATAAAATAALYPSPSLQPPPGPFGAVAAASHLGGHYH
Method in brief: (§1)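 Binding signal is each hexamer's read frequency for a factor divided by its frequency in the tag-only sample. The factors were GST-fused human transcription factors from yeast, captured on glutathione beads, DNA-barcoded and pooled with that sample. Pools were incubated with 200 nmole of a random double-stranded 16-mer DNA library in Tris/NaCl/DTT/glycerol buffer at room temperature for 30 min, then washed, crosslinked with 0.1% formaldehyde, proximity-ligated with BsaI/T4 ligase (1 h, 37 °C), PCR-amplified and sequenced on an Illumina NextSeq500.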

ETV5 = ETV5 (Homo sapiens, UniProt P41161 1-510); details: protein: recombinant; tags: N-terminal GST; dsDNA, one strand shown
ETV5, sequence (P41161 whole entry): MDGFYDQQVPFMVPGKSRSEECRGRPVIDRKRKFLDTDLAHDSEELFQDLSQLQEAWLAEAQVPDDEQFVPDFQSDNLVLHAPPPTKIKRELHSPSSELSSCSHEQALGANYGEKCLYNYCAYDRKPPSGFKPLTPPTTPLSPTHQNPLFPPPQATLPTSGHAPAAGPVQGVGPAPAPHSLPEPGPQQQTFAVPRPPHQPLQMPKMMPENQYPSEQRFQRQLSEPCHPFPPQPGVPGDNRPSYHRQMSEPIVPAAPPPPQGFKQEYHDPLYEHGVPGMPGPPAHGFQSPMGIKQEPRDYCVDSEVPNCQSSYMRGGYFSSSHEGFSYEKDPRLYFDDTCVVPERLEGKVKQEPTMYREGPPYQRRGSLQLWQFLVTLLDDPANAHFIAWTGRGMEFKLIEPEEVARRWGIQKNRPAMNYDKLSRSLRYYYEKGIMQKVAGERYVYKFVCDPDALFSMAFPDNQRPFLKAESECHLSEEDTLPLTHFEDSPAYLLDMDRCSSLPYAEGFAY
Method in brief: as §1

HSF1 = HSF1 (Homo sapiens, UniProt Q00613 1-529); details: protein: recombinant; tags: N-terminal GST; chain copies: 3; dsDNA, one strand shown
HSF1, sequence (Q00613 whole entry): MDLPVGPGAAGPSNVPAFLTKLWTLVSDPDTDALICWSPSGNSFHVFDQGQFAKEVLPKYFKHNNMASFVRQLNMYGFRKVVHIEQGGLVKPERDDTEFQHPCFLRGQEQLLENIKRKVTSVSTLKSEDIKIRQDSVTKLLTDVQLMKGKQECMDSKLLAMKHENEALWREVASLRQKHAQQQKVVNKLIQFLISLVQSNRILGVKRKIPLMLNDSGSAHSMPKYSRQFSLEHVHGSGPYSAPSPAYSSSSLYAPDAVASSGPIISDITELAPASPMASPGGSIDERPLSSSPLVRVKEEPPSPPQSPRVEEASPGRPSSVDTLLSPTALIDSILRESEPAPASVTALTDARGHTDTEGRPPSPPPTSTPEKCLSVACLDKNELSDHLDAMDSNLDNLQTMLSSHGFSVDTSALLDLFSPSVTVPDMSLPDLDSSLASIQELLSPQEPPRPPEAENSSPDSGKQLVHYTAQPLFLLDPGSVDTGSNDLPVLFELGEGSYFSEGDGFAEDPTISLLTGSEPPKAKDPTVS
Method in brief: as §1

SPIC = molecular target: T2, SPIC (Homo sapiens, UniProt Q8N5J4 1-248); details: protein: recombinant; tags: N-terminal GST; dsDNA, one strand shown
T2 sequence: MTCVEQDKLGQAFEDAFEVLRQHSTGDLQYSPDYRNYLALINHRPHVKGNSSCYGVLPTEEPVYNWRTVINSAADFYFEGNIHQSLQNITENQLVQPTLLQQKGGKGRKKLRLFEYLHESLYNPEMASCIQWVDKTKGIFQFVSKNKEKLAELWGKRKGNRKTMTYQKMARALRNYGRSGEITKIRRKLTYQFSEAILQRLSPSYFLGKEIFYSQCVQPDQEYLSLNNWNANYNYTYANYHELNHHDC
Method in brief: as §1

ELF4 = ELF4 (Homo sapiens, UniProt Q99607 1-663); details: protein: recombinant; tags: N-terminal GST; dsDNA, one strand shown
ELF4, sequence (Q99607 whole entry): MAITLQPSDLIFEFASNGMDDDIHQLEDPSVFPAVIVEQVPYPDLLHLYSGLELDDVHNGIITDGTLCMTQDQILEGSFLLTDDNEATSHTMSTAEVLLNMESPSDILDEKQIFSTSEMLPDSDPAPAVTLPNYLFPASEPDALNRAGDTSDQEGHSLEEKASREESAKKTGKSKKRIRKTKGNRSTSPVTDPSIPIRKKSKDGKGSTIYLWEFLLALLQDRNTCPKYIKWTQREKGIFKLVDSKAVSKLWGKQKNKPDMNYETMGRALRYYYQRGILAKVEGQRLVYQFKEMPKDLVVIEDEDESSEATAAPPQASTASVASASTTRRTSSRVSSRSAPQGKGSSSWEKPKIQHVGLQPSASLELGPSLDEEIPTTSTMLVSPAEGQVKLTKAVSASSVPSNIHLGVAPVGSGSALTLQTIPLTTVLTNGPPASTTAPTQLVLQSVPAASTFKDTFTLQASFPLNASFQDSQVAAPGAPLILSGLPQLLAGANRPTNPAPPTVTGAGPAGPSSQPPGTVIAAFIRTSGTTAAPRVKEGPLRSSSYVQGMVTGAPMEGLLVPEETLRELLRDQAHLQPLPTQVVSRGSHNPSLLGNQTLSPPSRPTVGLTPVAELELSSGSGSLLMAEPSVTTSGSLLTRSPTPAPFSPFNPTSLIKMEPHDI
Method in brief: as §1

ELK4 = molecular target: T3, ELK4 (Homo sapiens, UniProt P28324-2 1-405); details: protein: recombinant; tags: N-terminal GST; dsDNA, one strand shown
T3 sequence: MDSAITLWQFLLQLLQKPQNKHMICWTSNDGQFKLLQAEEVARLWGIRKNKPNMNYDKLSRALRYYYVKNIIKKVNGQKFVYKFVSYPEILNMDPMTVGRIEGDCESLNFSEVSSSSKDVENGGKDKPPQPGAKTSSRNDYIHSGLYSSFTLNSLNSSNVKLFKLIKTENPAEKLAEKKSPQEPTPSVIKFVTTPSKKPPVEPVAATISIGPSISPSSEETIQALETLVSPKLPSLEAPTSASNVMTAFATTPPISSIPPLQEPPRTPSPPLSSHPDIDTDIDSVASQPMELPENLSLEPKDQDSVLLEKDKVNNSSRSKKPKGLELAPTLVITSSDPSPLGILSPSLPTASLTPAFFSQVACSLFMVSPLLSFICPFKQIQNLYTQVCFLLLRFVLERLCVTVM
Method in brief: as §1

ETV2 = molecular target: T4, ETV2 (Homo sapiens, UniProt O00321 1-342); details: protein: recombinant; tags: N-terminal GST; dsDNA, one strand shown
T4 sequence: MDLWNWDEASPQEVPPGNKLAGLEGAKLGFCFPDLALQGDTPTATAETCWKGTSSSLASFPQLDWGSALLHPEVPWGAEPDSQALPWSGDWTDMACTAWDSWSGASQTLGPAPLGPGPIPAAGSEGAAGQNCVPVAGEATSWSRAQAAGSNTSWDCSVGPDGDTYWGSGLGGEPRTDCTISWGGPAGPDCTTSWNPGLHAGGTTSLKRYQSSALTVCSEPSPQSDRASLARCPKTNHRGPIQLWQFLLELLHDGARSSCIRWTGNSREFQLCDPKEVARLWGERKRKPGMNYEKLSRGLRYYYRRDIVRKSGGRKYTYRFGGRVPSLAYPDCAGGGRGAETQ
Method in brief: as §1

ELF3 = molecular target: T5, ELF3 (Homo sapiens, UniProt P78545 1-371); details: protein: recombinant; tags: N-terminal GST; dsDNA, one strand shown
T5 sequence: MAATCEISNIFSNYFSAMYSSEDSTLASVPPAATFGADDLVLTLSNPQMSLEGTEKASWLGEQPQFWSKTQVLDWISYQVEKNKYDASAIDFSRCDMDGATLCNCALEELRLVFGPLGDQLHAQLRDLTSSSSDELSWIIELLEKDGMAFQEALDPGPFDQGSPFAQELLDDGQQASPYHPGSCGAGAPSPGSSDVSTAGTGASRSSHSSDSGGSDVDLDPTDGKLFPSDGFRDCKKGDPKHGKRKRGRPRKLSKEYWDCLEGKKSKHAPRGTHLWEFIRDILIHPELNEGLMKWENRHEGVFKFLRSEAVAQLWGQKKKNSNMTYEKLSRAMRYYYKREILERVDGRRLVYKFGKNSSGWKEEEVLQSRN
Method in brief: as §1

CRX = CRX (Homo sapiens, UniProt O43186 1-299); details: protein: recombinant; tags: N-terminal GST; dsDNA, one strand shown
CRX, sequence (O43186 whole entry): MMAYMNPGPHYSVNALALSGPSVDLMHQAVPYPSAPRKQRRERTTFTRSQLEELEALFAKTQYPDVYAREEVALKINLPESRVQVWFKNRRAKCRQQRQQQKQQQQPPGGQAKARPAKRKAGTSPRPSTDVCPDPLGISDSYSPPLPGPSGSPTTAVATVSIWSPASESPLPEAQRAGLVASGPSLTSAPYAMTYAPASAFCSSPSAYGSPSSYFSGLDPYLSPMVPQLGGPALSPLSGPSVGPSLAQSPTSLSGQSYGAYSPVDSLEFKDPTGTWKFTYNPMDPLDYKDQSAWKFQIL
Method in brief: as §1

ETV1 = ETV1 (Homo sapiens, UniProt P50549 1-477); details: protein: recombinant; tags: N-terminal GST; dsDNA, one strand shown
ETV1, sequence (P50549 whole entry): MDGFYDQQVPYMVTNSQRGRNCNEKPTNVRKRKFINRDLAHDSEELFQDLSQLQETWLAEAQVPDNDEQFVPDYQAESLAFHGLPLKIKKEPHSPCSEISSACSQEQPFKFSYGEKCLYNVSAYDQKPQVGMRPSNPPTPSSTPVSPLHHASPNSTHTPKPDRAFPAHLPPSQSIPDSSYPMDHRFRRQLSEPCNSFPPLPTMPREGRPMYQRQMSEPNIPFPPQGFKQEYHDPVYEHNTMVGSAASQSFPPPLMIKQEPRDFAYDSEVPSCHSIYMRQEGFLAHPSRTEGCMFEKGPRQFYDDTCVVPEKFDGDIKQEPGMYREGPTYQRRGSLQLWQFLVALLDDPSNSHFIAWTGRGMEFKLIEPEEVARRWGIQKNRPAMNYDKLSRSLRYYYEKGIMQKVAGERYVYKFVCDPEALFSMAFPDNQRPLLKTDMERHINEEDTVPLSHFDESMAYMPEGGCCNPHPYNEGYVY
Method in brief: as §1

ERF = molecular target: T6, ERF (Homo sapiens, UniProt P50548 1-548); details: protein: recombinant; tags: N-terminal GST; dsDNA, one strand shown
T6 sequence: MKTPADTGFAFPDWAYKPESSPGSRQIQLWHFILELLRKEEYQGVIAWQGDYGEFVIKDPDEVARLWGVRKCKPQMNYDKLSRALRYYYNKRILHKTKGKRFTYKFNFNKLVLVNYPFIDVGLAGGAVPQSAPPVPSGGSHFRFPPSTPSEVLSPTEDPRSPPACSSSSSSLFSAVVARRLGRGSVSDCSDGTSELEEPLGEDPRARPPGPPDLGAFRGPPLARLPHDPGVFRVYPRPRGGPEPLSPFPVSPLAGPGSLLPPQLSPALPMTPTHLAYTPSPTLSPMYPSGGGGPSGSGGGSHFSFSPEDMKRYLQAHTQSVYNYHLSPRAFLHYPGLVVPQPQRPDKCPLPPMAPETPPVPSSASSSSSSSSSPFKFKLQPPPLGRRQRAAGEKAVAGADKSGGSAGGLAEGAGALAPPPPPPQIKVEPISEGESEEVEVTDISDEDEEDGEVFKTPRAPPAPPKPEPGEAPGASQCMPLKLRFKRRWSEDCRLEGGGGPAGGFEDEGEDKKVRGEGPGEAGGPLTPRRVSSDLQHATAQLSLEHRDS
Method in brief: as §1

ETV3L = molecular target: T7, ETV3L (Homo sapiens, UniProt Q6ZN32 1-361); details: protein: recombinant; tags: N-terminal GST; dsDNA, one strand shown
T7 sequence: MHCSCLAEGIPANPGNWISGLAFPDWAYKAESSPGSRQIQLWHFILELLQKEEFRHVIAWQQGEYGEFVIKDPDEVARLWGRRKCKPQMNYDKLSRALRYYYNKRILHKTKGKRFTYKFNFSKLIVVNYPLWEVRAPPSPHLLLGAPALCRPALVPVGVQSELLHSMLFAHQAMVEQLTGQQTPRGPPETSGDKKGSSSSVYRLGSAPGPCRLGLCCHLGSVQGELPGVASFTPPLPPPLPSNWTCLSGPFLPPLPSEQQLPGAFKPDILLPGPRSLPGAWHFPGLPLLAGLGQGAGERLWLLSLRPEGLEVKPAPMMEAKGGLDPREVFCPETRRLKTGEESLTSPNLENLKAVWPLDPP
Method in brief: as §1

ETS2 = molecular target: T8, ETS2 (Homo sapiens, UniProt P15036 1-469); details: protein: recombinant; tags: N-terminal GST; dsDNA, one strand shown
T8 sequence: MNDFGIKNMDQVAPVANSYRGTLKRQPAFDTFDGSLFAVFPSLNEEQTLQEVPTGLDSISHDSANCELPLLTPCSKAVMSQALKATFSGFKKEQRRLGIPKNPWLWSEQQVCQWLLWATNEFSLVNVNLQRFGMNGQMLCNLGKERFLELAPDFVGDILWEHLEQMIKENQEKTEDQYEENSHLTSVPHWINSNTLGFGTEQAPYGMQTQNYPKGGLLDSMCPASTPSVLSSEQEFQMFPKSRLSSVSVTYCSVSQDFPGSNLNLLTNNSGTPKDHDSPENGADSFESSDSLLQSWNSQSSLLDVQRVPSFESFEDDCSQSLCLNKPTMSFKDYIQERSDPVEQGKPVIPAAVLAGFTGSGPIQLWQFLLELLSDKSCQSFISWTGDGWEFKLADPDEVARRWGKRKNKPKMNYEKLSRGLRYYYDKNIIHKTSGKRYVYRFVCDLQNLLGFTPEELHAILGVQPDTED
Method in brief: as §1

SPDEF = molecular target: T9, SPDEF (Homo sapiens, UniProt O95238 1-335); details: protein: recombinant; tags: N-terminal GST; dsDNA, one strand shown
T9 sequence: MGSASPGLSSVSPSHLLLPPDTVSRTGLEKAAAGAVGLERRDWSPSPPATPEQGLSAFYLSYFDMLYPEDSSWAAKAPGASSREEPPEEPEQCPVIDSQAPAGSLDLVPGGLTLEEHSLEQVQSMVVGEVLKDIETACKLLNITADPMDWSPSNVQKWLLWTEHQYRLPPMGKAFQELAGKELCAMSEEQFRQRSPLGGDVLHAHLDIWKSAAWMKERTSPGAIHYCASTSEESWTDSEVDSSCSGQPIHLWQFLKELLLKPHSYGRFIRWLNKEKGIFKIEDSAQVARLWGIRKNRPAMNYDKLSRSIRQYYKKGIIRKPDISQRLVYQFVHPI
Method in brief: as §1

ETV7 = molecular target: T10, ETV7 (Homo sapiens, UniProt Q9Y603 1-341); details: protein: recombinant; tags: N-terminal GST; dsDNA, one strand shown
T10 sequence: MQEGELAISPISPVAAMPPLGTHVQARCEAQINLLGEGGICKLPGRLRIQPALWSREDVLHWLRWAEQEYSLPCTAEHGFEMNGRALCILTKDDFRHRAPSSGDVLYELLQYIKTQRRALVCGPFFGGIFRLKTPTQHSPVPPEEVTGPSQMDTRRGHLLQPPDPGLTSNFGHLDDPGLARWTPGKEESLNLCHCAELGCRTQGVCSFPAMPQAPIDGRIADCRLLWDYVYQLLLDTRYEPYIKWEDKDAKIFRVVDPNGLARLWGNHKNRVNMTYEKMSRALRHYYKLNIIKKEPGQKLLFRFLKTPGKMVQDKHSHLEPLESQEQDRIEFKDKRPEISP
Method in brief: as §1

ELF5 = molecular target: T11, ELF5 (Homo sapiens, UniProt Q9UKW6-2 1-255); details: protein: recombinant; tags: N-terminal GST; dsDNA, one strand shown
T11 sequence: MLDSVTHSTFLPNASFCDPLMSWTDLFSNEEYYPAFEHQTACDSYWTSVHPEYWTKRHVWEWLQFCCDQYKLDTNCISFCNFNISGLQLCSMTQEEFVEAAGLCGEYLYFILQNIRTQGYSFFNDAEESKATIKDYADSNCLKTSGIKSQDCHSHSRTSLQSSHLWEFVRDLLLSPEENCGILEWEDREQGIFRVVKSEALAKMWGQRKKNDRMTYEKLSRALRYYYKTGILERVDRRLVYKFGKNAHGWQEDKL
Method in brief: as §1

ETV3 = molecular target: T12, ETV3 (Homo sapiens, UniProt P41162-2 1-143); details: protein: recombinant; tags: N-terminal GST; dsDNA, one strand shown
T12 sequence: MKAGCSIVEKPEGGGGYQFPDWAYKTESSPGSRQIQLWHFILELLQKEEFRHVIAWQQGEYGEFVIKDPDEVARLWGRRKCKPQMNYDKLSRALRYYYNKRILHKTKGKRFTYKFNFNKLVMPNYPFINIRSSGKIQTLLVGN
Method in brief: as §1

ETV6 = ETV6 (Homo sapiens, UniProt P41212 1-452); details: protein: recombinant; tags: N-terminal GST; dsDNA, one strand shown
ETV6, sequence (P41212 whole entry): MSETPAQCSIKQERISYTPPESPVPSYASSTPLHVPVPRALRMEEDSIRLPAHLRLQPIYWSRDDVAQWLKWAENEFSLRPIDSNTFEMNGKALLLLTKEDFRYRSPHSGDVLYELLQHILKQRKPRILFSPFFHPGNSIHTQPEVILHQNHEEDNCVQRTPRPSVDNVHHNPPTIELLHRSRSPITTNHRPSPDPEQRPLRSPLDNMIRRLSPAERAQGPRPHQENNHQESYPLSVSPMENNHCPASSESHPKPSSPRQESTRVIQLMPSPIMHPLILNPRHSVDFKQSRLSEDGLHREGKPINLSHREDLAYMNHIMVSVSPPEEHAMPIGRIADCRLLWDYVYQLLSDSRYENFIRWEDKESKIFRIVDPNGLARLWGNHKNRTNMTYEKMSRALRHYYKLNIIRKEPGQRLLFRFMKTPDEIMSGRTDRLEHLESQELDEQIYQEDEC
Method in brief: as §1

## AATGCG
FEV
  binding signal: 1.27 fold enrichment (6-mer frequency, TF over GST control)
ETV5
  binding signal: 1.2 fold enrichment (6-mer frequency, TF over GST control)
HSF1
  binding signal: 1.13 fold enrichment (6-mer frequency, TF over GST control)
SPIC
  binding signal: 1.22 fold enrichment (6-mer frequency, TF over GST control)
ELF4
  binding signal: 1.33 fold enrichment (6-mer frequency, TF over GST control)
ELK4
  binding signal: 1.25 fold enrichment (6-mer frequency, TF over GST control)
ETV2
  binding signal: 1.34 fold enrichment (6-mer frequency, TF over GST control)
ELF3
  binding signal: 1.43 fold enrichment (6-mer frequency, TF over GST control)
CRX
  binding signal: 1.36 fold enrichment (6-mer frequency, TF over GST control)
ETV1
  binding signal: 1.3 fold enrichment (6-mer frequency, TF over GST control)
ERF
  binding signal: 1.18 fold enrichment (6-mer frequency, TF over GST control)
ETV3L
  binding signal: 1.36 fold enrichment (6-mer frequency, TF over GST control)
ETS2
  binding signal: 1.3 fold enrichment (6-mer frequency, TF over GST control)
SPDEF
  binding signal: 1.26 fold enrichment (6-mer frequency, TF over GST control)
ETV7
  binding signal: 1.21 fold enrichment (6-mer frequency, TF over GST control)
ELF5
  binding signal: 1.3 fold enrichment (6-mer frequency, TF over GST control)
ETV3
  binding signal: 1.22 fold enrichment (6-mer frequency, TF over GST control)
ETV6
  binding signal: 1.29 fold enrichment (6-mer frequency, TF over GST control)

Source: paper PMC7862700, “An all-to-all approach to the identification of sequence-specific readers for epigenetic DNA modifications on cytosine”
